# From PubChem
# A selection: hits, their analogues and other compounds. The true share with any hit is near 2.2%.
# MITF TRPM1 inh: reduces MITF-dependent TRPM1 promoter luciferase signal; SK-MEL-5 TRPM1 promoter luciferase, 24 h; inhibition, % at 12.5 µM; 0.83% of 330,000 active; AID 488899;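 active means mean inhibition across replicates of 60% or more, whatever share of single replicates reaches that level; inconclusive means some that reach 60%, reason not given; inactive means mean inhibition across replicates below 60%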
# Shn3 inh set2: inhibitors of Schnurri-3 3'UTR reporter in osteoblasts; Clone20 osteoblast Shn3 3'UTR firefly luciferase, 24 h; inhibition, % at 12.5 µM; 0.52% of 360,000 active;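 active means mean inhibition of at least 75% with every replicate also reaching 75%; inconclusive means mean inhibition at least 75% but some replicate below; inactive means mean inhibition below 75%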;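 further: 0% = median of neutral control wells and 100% = pilot-screen positive control compound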
# EWS-Fli inh: inhibitors of EWS/Fli oncoprotein transcriptional activity; A673 NR0B1-luciferase reporter, viability-normalised; inhibition, % at 12.6 µM; 0.67% of 350,000 active; AID 651661;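 active means mean inhibition of at least 50% after viability correction, with every replicate also passing that limit; inconclusive means mean reaches 50% but only one of two replicates passes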;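 further: firefly luciferase signal divided by Alamar Blue viability fluorescence both relative to DMSO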
# LGR2 antag: inhibitors of bursicon-induced Drosophila LGR2 receptor cAMP signaling; AID 720647; 0.35% of 380,000 active; inhibition, % at 9.99 µM; HEK293 LGR2, CRE-luciferase, bursicon-stimulated, 4 h;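 active means drop in luminescence signal, shown as inhibition above about 50% in the replicate tests, limit read from the data, passing the limit was not always enough; inconclusive means probably only some replicates passing the limit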;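 further: agonist challenge used bursicon conditioned medium at about half maximal strength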
# EBV LMP1 NFkB: inhibitors of Epstein-Barr LMP1-induced NF-kappaB reporter; LMP1-induced NF-kappaB luciferase reporter cells, luminescence; inhibition, % at 12.5 µM; 0.69% of 350,000 active; in the data active means inhibition above about 41%; inconclusive means no clear call, values can overlap the other calls;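 further: 0% = neutral control wells and 100% = reference inhibitor control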
# PAX8 inh HTS: PAX8 transcriptional activity inhibition | RMG-I TPO-luciferase reporter, SteadyGlo, 24 h | inhibition, % at 12.6 µM | 1.2% of 360,000 active | AID 652154;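 active means mean replicate inhibition at least 60% with every replicate also reaching 60%; inconclusive means only one of the two criteria is met; inactive means mean below 60% and not all replicates reaching 60%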;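 further: luciferase light reporting Pax8 driven TPO promoter activity; plate controls were median of neutral control wells for no effect and mitoxantrone controls for full effect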
# DNA binder FP: DNA binding small molecules; 2% of 640 active; AC35, µM (series often up to 68 µM), for inactives: top-dose activity change, negative = DNA binding; shares compounds with EWS-Fli inh; AID 720586; salmon sperm DNA acridine orange fluorescence polarization;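 active means fitted curve reaches a 35% signal fall AC35 below twice the sample's top valid tested dose, actives reach about 48 µM in these data; inactive means the rest, including activity in the rising direction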;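 further: lower polarization ratio signals compound binding to DNA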
# * = called active by the depositor; ? = inconclusive; nt = not tested or not shown.
SMILES,MITF TRPM1 inh,Shn3 inh set2,EWS-Fli inh,LGR2 antag,EBV LMP1 NFkB,PAX8 inh HTS,DNA binder FP
Nc1ncnc2c1ncn2[C@H]1C[C@H](O)[C@@H](CO)O1,-12,8,-4,0,-2,nt,nt
CCN1/C(=C/C=C/c2oc3ccc(-c4ccccc4)cc3[n+]2CC)Oc2ccc(-c3ccccc3)cc21,102*,96*,90*,37,44*,98*,22µM*
C[C@@H]1CN([C@H](C)CO)C(=O)Cc2cc(N(C)C)ccc2O[C@H]1CN(C)Cc1ccc(C(=O)Nc2ccccc2N)cc1,nt,nt,59*,-4,nt,16,-9%
O=C(C[C@@H]1C[C@H]2c3cc(NC(=O)CC4CC4)ccc3O[C@H]2[C@H](CO)O1)NCc1ccccc1F,nt,nt,56*,1,nt,nt,-4%
C[C@H](CO)N1C[C@H](C)[C@H](CN(C)Cc2ccccc2)Oc2ccc(NC(=O)CCCCCC(=O)Nc3ccccc3N)cc2CC1=O,nt,nt,56*,14,nt,11,-9%
CCN1CCN(Cc2c(O)ccc3c2O/C(=C\C=C\c2ccccc2)C3=O)CC1,57,0,9,6,-28,50,nt
OC(c1ccccc1)(c1ccccc1)C1CCN(CCCOc2ccc(F)cc2)CC1,nt,nt,4,17,nt,3,nt
COc1cc(C(=O)NC2CCCc3ccccc32)cc(OC)c1C (configuration not stated),-2,-12,10,6,6,5,nt
CCN(CC)Cc1cc(C(C)(C)C)cc(N2CCOCC2)c1O,2,6,8,-11,4,-12,nt
COc1cc2c(cc1OC)C(C)N(C(=O)c1cc(Cl)nc(Cl)c1)CC2 (configuration not stated),7,19,56*,-24,-12,14,1%
CC(=C1C(=O)c2ccccc2C1=O)N1CCN(CCN=CC2=C(O)CC(C)(C)CC2=O)CC1,-5,-22,4,-28,-20,27,nt
CC(C)(C)c1ccc(Oc2ccc(NC(=O)c3ccccc3C(=O)O)cn2)cc1,nt,44,63*,4,nt,14,2%
Cn1nnnc1SC1CC(=O)N(c2ccccc2)C1=O (configuration not stated),-4,-1,-3,-15,-10,-8,nt
O=C(Nc1ccccc1)[C@H]1[C@H](CO)[C@H]2Cn3c(ccc(C4=CCCCC4)c3=O)[C@H]2N1Cc1ccccn1,nt,nt,4,-9,nt,12,nt
C[C@H]1CN([C@@H](C)CO)C(=O)c2cccc(NC(=O)c3ccc(-c4nccs4)cc3)c2O[C@@H]1CN(C)Cc1ccc(C(=O)Nc2ccccc2N)cc1,nt,nt,52*,9,nt,nt,7%
COc1ccc(C(=O)c2coc(-c3ccccc3C(=O)O)c2C(=O)O)cc1,6,-8,nt,-15,-6,-4,nt
COc1ccc(NC(=O)N(C)C[C@@H]2OCCCC[C@H](C)Oc3ccc(NC(=O)Nc4cccc5ccccc45)cc3C(=O)N([C@H](C)CO)C[C@@H]2C)cc1,nt,nt,6,4,nt,12,nt
C[C@@H]1CN([C@H](C)CO)C(=O)c2cccc(N(C)C)c2O[C@@H]1CN(C)Cc1ccc(C(=O)Nc2ccccc2N)cc1,nt,nt,56*,nt,nt,32,-3%
C[C@@H]1CN([C@H](C)CO)C(=O)c2cc(NC(=O)Cc3ccccc3)ccc2O[C@@H](C)CCCCO[C@H]1CN(C)C(=O)Nc1cccc2ccccc12,nt,nt,17,18,nt,53,nt
CCNC(=O)c1cc2c(c(-c3cccc(-c4cccc(OC)c4)c3)n1)[C@H](CCO)N([S@@](=O)C(C)(C)C)C2,nt,nt,63*,-10,nt,49,-13%
COc1ccc(Cn2cc3c(-c4ccc(F)cc4)nnc-3c3cc(OC)c(OC)cc32)cc1,83*,-4,66*,31,69*,92*,-25%
COc1ccc(S(=O)(=O)N2CC(C(=O)O)Oc3ccccc32)cc1 (configuration not stated),3,5,5,3,3,4,nt
C[C@H](CO)N1C[C@H](C)[C@H](CN(C)Cc2ccc(Oc3ccccc3)cc2)Oc2ccc(NC(=O)CCCCCC(=O)Nc3ccccc3N)cc2CC1=O,nt,nt,61*,1,nt,16,-12%
CC(C)(C)c1ccc(Oc2ccc(N)cn2)cc1,nt,39,71*,-15,nt,14,-14%
O=C(C[C@H]1C[C@@H]2c3cc(NC(=O)c4ccc5c(c4)OCO5)ccc3O[C@@H]2[C@@H](CO)O1)NCc1ccccn1,nt,nt,5,16,nt,0,nt
SMILES,MITF TRPM1 inh,Shn3 inh set2,EWS-Fli inh,LGR2 antag,EBV LMP1 NFkB,PAX8 inh HTS,DNA binder FP
CCS(=O)(=O)N1CCCCN2[C@H](CO)[C@H](c3ccc(C4=CCCC4)cc3)[C@H]2C1,nt,nt,4,4,nt,2,nt
CCCNC(=O)C[C@@H]1C[C@@H]2c3cc(NC(=O)Cc4ccncc4)ccc3O[C@@H]2[C@H](CO)O1,nt,nt,2,6,nt,-9,nt
C[C@@H]1CN([C@@H](C)CO)C(=O)c2cccc(NC(=O)Nc3ccccc3)c2O[C@@H]1CN(C)Cc1ccc(-c2ccccc2)cc1,nt,nt,78*,nt,nt,15,0%
CCCCCCC(=O)N(O)C1CC(=O)N(c2ccc(Cl)cc2)C1=O (configuration not stated),11,-17,10,17,31,0,nt
O=C1C(Cc2ccccc2)NC(=S)N1Cc1ccccc1 (configuration not stated),8,14,9,-12,1,9,nt
C[C@@H]1CN([C@@H](C)CO)C(=O)Cc2cc(NC(=O)C3CCCCC3)ccc2O[C@H]1CN(C)Cc1ccc(C(=O)Nc2ccccc2N)cc1,nt,nt,52*,-6,nt,nt,-7%
Cc1ccc(S(=O)(=O)N(C)C[C@H]2Oc3c(cccc3N(C)C)C(=O)N([C@@H](C)CO)C[C@@H]2C)cc1,nt,nt,53*,59*,nt,-9,-11%
C[C@H]1CN([C@@H](C)CO)C(=O)Cc2cc(NC(=O)CCCCCC(=O)Nc3ccccc3N)ccc2O[C@H]1CN(C)Cc1ccc(Cl)c(Cl)c1,nt,nt,51*,-5,nt,53,-7%
O=C(NCc1ccc(F)cc1)N1[C@H]2CC[C@@H]1C=C(c1ccc(F)cc1OCc1ccccc1)C2,nt,10,54*,20,6,-22,-9%
Cc1noc(C)c1S(=O)(=O)N(C)C[C@H]1Oc2ccc(NC(=O)Cn3cnnn3)cc2CC(=O)N([C@H](C)CO)C[C@H]1C,nt,nt,-7,-14,nt,nt,nt
Nc1ccc2oc(-c3cc(Br)ccc3Cl)nc2c1,49,19,54*,nt,15,nt,-7%
O=C(C[C@@H]1C=C[C@@H](NC(=O)c2ccccc2)[C@H](CO)O1)NCc1ccncn1,nt,nt,2,1,nt,-4,nt
